Inconclusive results are not listed. The source made the active and inactive calls. The calls were made as follows, unless noted: active = hit-call score of the fitted dose curve at least 0.9, where 1 is the maximum; inconclusive = response in the unintended direction; inactive = score below 0.9.
Key:
[1] = target: Cellular tumor antigen p53 (Homo sapiens) (UniProt P04637); test: TOX21_p53_BLA_p2_ratio: Tox21 HCT-116 p53 Agonism Beta-lactamase Assay, Ratio, Phase 2 (AID 2283592)
Summary of the method: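 An inducible beta-lactamase reporter in HCT116 cells signals p53 pathway activation. After 16 h chemical exposure at 37C, cells load CCF4-AM substrate for 2 h at room temperature; activity is the cleaved/uncleaved emission ratio relative to DMSO.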

[2] = target: Cellular tumor antigen p53 (Homo sapiens) (UniProt P04637); test: TOX21_p53_BLA_p3_ratio: Tox21 HCT-116 p53 Agonism Beta-lactamase Assay, Ratio, Phase 3 (AID 2283596)
Summary of the method: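 HCT116 p53-bla cells (4000/well) given compound in DMSO (217-fold dilution) after 5 h, incubated 16 h at 37C. CCF4-AM substrate 2 h at room temperature; 460/530 nm emission ratio, gain fitted against DMSO.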

[3] = TOX21_p53_BLA_p4_viability: Viability Assessment in the Tox21 HCT-116 p53 Agonism Beta-lactamase Assay, Phase 4 (AID 2283597);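 also: hits lower the luminescence signal meaning cytotoxicity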
Summary of the method: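 Compound exposure of HCT116 cells lasts 16 h at 37C, 5% CO2, with DMSO stocks diluted 217-fold. Cellular ATP is then quantified by CellTiter-Glo luminescence after 30 min at room temperature.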

[4] = target: Cellular tumor antigen p53 (Homo sapiens) (UniProt P04637); test: TOX21_p53_BLA_p5_ratio: Tox21 HCT-116 p53 Agonism Beta-lactamase Assay, Ratio, Phase 5 (AID 2283599)
Summary of the method: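 HCT-116 cells carrying a p53-inducible beta-lactamase reporter were seeded at 4000 cells/well and dosed after 5 h with compound in DMSO (217-fold dilution). After 16 h at 37C, CCF4-AM substrate was added for 2 h, and the 460/530 nm emission ratio was scored as gain-of-signal versus DMSO.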

[5] = TOX21_p53_BLA_p3_viability: Viability Assessment in the Tox21 HCT-116 p53 Agonism Beta-lactamase Assay, Phase 3 (AID 2283593);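 also: cells exposed to compound for 16 h before reading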
Summary of the method: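 HCT-116 cells (4000/well) rested 5 h at 37C, then got DMSO compounds by pin tool (217-fold dilution) for 16 h at 37C, 5% CO2. After the bla read, CellTiter-Glo was added and luminescence read at 30 min, room temperature.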

[6] = TOX21_p53_BLA_p5_viability: Viability Assessment in the Tox21 HCT-116 p53 Agonism Beta-lactamase Assay, Phase 5 (AID 2283600)
Summary of the method: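 Counter-readout for cytotoxicity: ATP-dependent luminescence from CellTiter-Glo, read in the beta-lactamase wells after 30 min at RT, following a 16 h compound exposure at 37C.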

[7] = target: Cellular tumor antigen p53 (Homo sapiens) (UniProt P04637); test: TOX21_p53_BLA_p4_ratio: Tox21 HCT-116 p53 Agonism Beta-lactamase Assay, Ratio, Phase 4 (AID 2283601)
Summary of the method: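 HCT116 cells carrying an inducible beta-lactamase reporter were plated at 4000 cells/well, rested 5 h, then exposed to compounds in DMSO (217-fold dilution) for 16 h at 37C. CCF4-AM substrate was loaded 2 h at room temperature; 460/530 nm emission ratio scored gain-of-signal versus DMSO.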

[8] = UKN5_HCS_SBAD2_cell_viability: Viability Assessment in the University of Konstanz (UKN) Leist Lab Neurite Outgrowth Assay in human iPSC-derived immature Dorsal Root Ganglia Neurons (UKN5) (AID 2284056; active = hit-call score of the fitted dose curve at least 0.9, where 1 is the maximum; inactive = score below 0.9)
Summary of the method: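 iPSC-derived immature peripheral neurons (SBAD2) seeded on Matrigel with CHIR99021, SU5402 and DAPT, dosed 1 h later for 24 h. Viability from Hoechst H-33342 and calcein-AM live staining, high-content imaging; bidirectional fit versus DMSO.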

[9] = UKN5_HCS_SBAD2_neurite_outgrowth: University of Konstanz (UKN) Leist Lab Neurite Outgrowth Assay in human iPSC-derived immature Dorsal Root Ganglia Neurons (UKN5) (AID 2284070; active = hit-call score of the fitted dose curve at least 0.9, where 1 is the maximum; inactive = score below 0.9); settings: actives raise or lower the signal
Summary of the method: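 SBAD2 neurons, 24 h compound treatment, calcein-AM neurite area via HCS imaging; DMSO baseline, gain or loss of signal.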

[10] = UKN4_HCS_LUHMES_neurite_outgrowth: University of Konstanz (UKN) Leist Lab Neurite Outgrowth Assay in human LUHMES cells (UKN4) (AID 2284206; active = hit-call score of the fitted dose curve at least 0.9, where 1 is the maximum; inactive = score below 0.9); settings: actives raise or lower the signal
Summary of the method: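 2-day-differentiated LUHMES, 24 h cpd exposure, live calcein-AM + H-33342 stain, HCS fluorescence imaging of neurite area; DMSO = baseline, bidirectional fit.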

[11] = UKN4_HCS_LUHMES_cell_viability: Viability Assessment in the University of Konstanz (UKN) Leist Lab Neurite Outgrowth Assay in human LUHMES cells (UKN4) (AID 2284232; active = hit-call score of the fitted dose curve at least 0.9, where 1 is the maximum; inactive = score below 0.9)
Summary of the method: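 Human dopaminergic-model LUHMES neurons were exposed to chemicals for 24 h after a 2-day differentiation. Viability was scored by imaging Hoechst H-33342 staining, with activity fitted in both directions relative to DMSO controls.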

[12] = UKN2_HCS_IMR90_cell_viability: Viability Assessment in the University of Konstanz (UKN) Leist Lab Neural Crest Cell Migration Assay in human induced IMR90 Pluripotent Stem Cells (UKN2) (AID 2284233; active = hit-call score of the fitted dose curve at least 0.9, where 1 is the maximum; inactive = score below 0.9;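 also: viability of neural crest cells differentiated from IMR90 iPSC measured by calcein-AM fluorescence imaging; cells exposed to compound for 24 h after a 24 h migration phase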)
Summary of the method: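 iPSC-derived (IMR90) neural crest cells seeded around silicone stoppers on PLO/laminin/fibronectin; after 24 h migration in N2-S with EGF/FGF, chemical added for 24 h. Calcein-AM/Hoechst stained 30 min, high-content imaged; bidirectional fit versus DMSO.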

Measured: outcome

Sequence of Cellular tumor antigen p53 (Homo sapiens) (P04637 whole entry, looked up): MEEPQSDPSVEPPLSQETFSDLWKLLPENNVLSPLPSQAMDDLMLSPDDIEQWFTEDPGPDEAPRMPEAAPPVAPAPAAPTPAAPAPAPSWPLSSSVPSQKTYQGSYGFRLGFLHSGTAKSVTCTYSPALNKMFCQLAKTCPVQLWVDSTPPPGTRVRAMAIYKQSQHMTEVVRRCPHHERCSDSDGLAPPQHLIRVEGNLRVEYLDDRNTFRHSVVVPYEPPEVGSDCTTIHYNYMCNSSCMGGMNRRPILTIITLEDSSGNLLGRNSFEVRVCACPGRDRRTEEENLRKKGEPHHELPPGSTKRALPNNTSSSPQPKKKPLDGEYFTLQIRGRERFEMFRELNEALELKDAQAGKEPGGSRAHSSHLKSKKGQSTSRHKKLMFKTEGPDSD

CN(C)CCc1c[nH]c2cccc(O)c12
inactive: [1] | [2] | [3] | [4]

C[N+]1(C)[C@@H]2CC[C@H]1CC(OC(=O)c1c[nH]c3ccccc13)C2 (some centres undefined)
inactive: [1] | [5] | [3] | [4] | [6] | [7]

Brc1c(Br)c(Br)c(Br)c(Br)c1Br
inactive: [1] | [5] | [3] | [4] | [6]

CC(C)NCC(O)c1ccccc1Cl (centres undefined)
inactive: [1] | [2]

CNC(=O)Oc1ccccc1C(=O)Nc1ccccc1
inactive: [1] | [5] | [3] | [4] | [6] | [7]

O=C(Cl)c1ccccc1F
inactive: [1] | [5] | [3] | [4] | [6]

CNN
inactive: [1] | [5] | [3] | [6]

CC(=O)Oc1ccc2c3c1O[C@H]1[C@@H](OC(C)=O)C=C[C@H]4[C@@H](C2)N(C)CC[C@@]341
inactive: [1] | [2] | [3] | [4] | [6] | [7] | [8] | [9] | [10] | [11] | [12]

CC(Cc1ccccc1)NC=O (centres undefined)
inactive: [1] | [2] | [3] | [4] | [6] | [7]

O=C1NCN(c2ccccc2)C12CCN(CCCOc1ccc(F)cc1)CC2
inactive: [1] | [2] | [3] | [6]

CCOC(=O)c1ncn2c1CN(C)C(=O)c1c(I)cccc1-2
inactive: [1] | [2] | [3] | [4] | [7]

[O-][Br+2]([O-])O
inactive: [1] | [2] | [3] | [7]

[Cl][Sn]([Cl])([Cl])[Cl]
inactive: [1] | [2] | [3] | [4] | [6] | [7]

O=[N+]([O-])c1ccc(CCl)cc1
inactive: [1] | [2] | [3] | [4] | [6] | [7]

Reference: PubChem BioAssay (EPA / NIEHS)
